Assay results from PubChem BioAssay (EPA / NIEHS).
Activity calls are given as the source filed them. How the source made its calls: active means hit-call score of the fitted dose curve at least 0.9, where 1 is the maximum; inactive means score below 0.9.

Experiments:
Settings in all cases: mRNA level, 48 h; actives raise or lower the signal
[1] = read-out: Cytochrome P450 3A4 (Homo sapiens) (UniProt P08684); test: LTEA_HepaRG_CYP3A4: Life Technologies and Expression Analysis (LTEA) Assay for CYP3A4 using HepaRG (AID 2283487)
Outline: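 In a human hepatic line (HepaRG), duplicate wells were treated 48 h with up to 100 uM chemical in half-log dilutions. Endpoint: CYP3A4 mRNA induction or loss relative to 0.5% DMSO vehicle, by qRT-PCR.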

[2] = read-out: DNA damage-inducible transcript 3 (DDIT3), DDIT3 (gene 1649); test: LTEA_HepaRG_DDIT3: Life Technologies and Expression Analysis (LTEA) Assay for DNA damage-inducible transcript 3 (DDIT3) using HepaRG (AID 2283488)
Outline: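 Changes in DDIT3 transcript, in either direction relative to 0.5% DMSO vehicle, were quantified by TaqMan qRT-PCR after 48 h chemical exposure of HepaRG cells at 8 concentrations, maximum 100 uM.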

[3] = read-out: Early growth response protein 1 (EGR1) transcription factor, EGR1 (gene 1958); test: LTEA_HepaRG_EGR1: Life Technologies and Expression Analysis (LTEA) Assay for Early growth response protein 1 (EGR1) transcription factor using HepaRG (AID 2283490)
Outline: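 Differentiated HepaRG cells in serum-free induction medium exposed 48 hours, duplicate, to 8 half-log concentrations up to 100 uM in 0.5% DMSO. EGR1 mRNA measured by TaqMan qRT-PCR, normalized to ACTB, GAPDH, POLR2A; bidirectional fit versus DMSO.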

[4] = read-out: Ezrin (EZR), EZR (gene 7430); test: LTEA_HepaRG_EZR: Life Technologies and Expression Analysis (LTEA) Assay for Ezrin (EZR) using HepaRG (AID 2283491)
Outline: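 Gain or loss of EZR mRNA is scored relative to 0.5% DMSO in human HepaRG cultures treated 48 h with test chemicals in duplicate, eight half-log concentrations from 100 uM.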

[5] = read-out: Cytochrome P450 3A7 (Homo sapiens) (UniProt P24462); test: LTEA_HepaRG_CYP3A7: Life Technologies and Expression Analysis (LTEA) Assay for CYP3A7 using HepaRG (AID 2283492)
Outline: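 HepaRG cells plated 48 h, then dosed in serum-free induction medium for 48 h at 8 concentrations (top 100 uM, half-log steps, 0.5% DMSO). CYP3A7 mRNA by qRT-PCR, normalised to ACTB/GAPDH/POLR2A; bidirectional fit versus DMSO.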

CYP3A5 (gene 1577) = test: LTEA_HepaRG_CYP3A5: Life Technologies and Expression Analysis (LTEA) Assay for CYP3A5 using HepaRG (AID 2283493)
Outline: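 mRNA induction or loss of CYP3A5 assessed in HepaRG after 48 h dosing, 100 uM top concentration, duplicate wells; TaqMan qRT-PCR with ACTB, GAPDH, POLR2A normalization; 0.5% DMSO as negative control.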

[6] = read-out: Fatty Acid-Binding Protein 1 (FABP1), FABP1 (gene 2168); test: LTEA_HepaRG_FABP1: Life Technologies and Expression Analysis (LTEA) Assay for Fatty Acid-Binding Protein 1 (FABP1) using HepaRG (AID 2283494)
Outline: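 Differentiated human HepaRG cells exposed 48 h in serum-free induction medium to eight half-log concentrations up to 100 uM (0.5% DMSO), duplicate. FABP1 mRNA by qRT-PCR, normalised to ACTB, GAPDH, POLR2A; bidirectional fitting against DMSO.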

[7] = read-out: Cytochrome P450 4A22 (Homo sapiens) (UniProt Q5TCH4); test: LTEA_HepaRG_CYP4A22: Life Technologies and Expression Analysis (LTEA) Assay for Cytochrome P450 4A22 (CYP4A22) using HepaRG (AID 2283495)
Outline: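 qRT-PCR of CYP4A22 mRNA (Fluidigm TaqMan, normalized to three housekeeping genes) after 48 h chemical exposure of HepaRG cells; 8-point half-log series, top 100 uM, 0.5% DMSO vehicle. Bidirectional curve fitting vs DMSO baseline.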

[8] = read-out: Glutathione S-Transferase (GSTA2), GSTA2 (gene 2939); test: LTEA_HepaRG_GSTA2: Life Technologies and Expression Analysis (LTEA) Assay for Glutathione S-Transferase (GSTA2) using HepaRG (AID 2283497)
Outline: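 Differentiated human HepaRG cells were exposed in duplicate for 48 h in serum-free induction medium, 8 points from 100 uM top in half-log steps, 0.5% DMSO. GSTA2 mRNA was measured by TaqMan qRT-PCR, normalized to ACTB, GAPDH and POLR2A; bidirectional fit versus DMSO.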

[9] = read-out: Glutamate-cysteine ligase catalytic (GCLC), GCLC (gene 2729); test: LTEA_HepaRG_GCLC: Life Technologies and Expression Analysis (LTEA) Assay for Glutamate-cysteine ligase catalytic (GCLC) using HepaRG (AID 2283498)
Outline: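 Differentiated HepaRG cells exposed 48 h in serum-free induction medium, eight-point half-log series topping at 100 uM in 0.5% DMSO, duplicates. GCLC mRNA by qRT-PCR normalized to ACTB, GAPDH and POLR2A, fitted bidirectionally versus DMSO.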

[10] = read-out: growth arrest and DNA damage 45 (GADD45G), GADD45G (gene 10912); test: LTEA_HepaRG_GADD45G: Life Technologies and Expression Analysis (LTEA) Assay for growth arrest and DNA damage 45 (GADD45G) using HepaRG (AID 2283499)
Outline: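 Differentiated human HepaRG cells in serum-free induction medium were exposed for 48 h to 8 half-log concentrations up to 100 uM in 0.5% DMSO, in duplicate. GADD45G mRNA was measured by TaqMan qRT-PCR, normalised to ACTB, GAPDH and POLR2A, and fitted bidirectionally against DMSO.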

[11] = read-out: Glutamate-cysteine ligase regulatory (GCLM), GCLM (gene 2730); test: LTEA_HepaRG_GCLM: Life Technologies and Expression Analysis (LTEA) Assay for Glutamate-cysteine ligase regulatory (GCLM) using HepaRG (AID 2283500)
Outline: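 Human liver HepaRG cultures receive test chemicals for 48 hours at up to 100 uM in 0.5% DMSO. GCLM expression is measured by qRT-PCR and analysed for increases or decreases against vehicle.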

[12] = read-out: Glutathione S-transferase M3 (GSTM3), GSTM3 (gene 2947); test: LTEA_HepaRG_GSTM3: Life Technologies and Expression Analysis (LTEA) Assay for Glutathione S-transferase M3 (GSTM3) using HepaRG (AID 2283501)
Outline: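 Differentiated HepaRG cells in serum-free induction medium were exposed in duplicate for 48 h to 8 half-log concentrations up to 100 uM in 0.5% DMSO. GSTM3 mRNA was measured by TaqMan qRT-PCR, normalized to ACTB/GAPDH/POLR2A, and fitted bidirectionally versus DMSO.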

[13] = read-out: Heat shock 70 kDa protein 1 (HSPA1A), gene 3303; test: LTEA_HepaRG_HSPA1A: Life Technologies and Expression Analysis (LTEA) Assay for Heat shock 70 kDa protein 1 (HSPA1A) using HepaRG (AID 2283502)
Outline: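 HSPA1A induction in human HepaRG liver cells is measured after 48 h of chemical treatment (100 uM maximum, 0.5% DMSO vehicle). Expression comes from qRT-PCR normalized to endogenous controls.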

[14] = read-out: Hypoxia-inducible factor 1-alpha (Homo sapiens) (UniProt Q16665); test: LTEA_HepaRG_HIF1A: Life Technologies and Expression Analysis (LTEA) Assay for Hypoxia-inducible factor 1 (HIF1A) Trancription factor using HepaRG (AID 2283503)
Outline: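 HepaRG, 48 h exposure, 8-pt half-log series from 100 uM, 0.5% DMSO vehicle, duplicates. Readout: HIF1A transcript by qRT-PCR (Fluidigm array), housekeeping-normalised. Bidirectional curve fit vs DMSO baseline.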

[15] = read-out: 3-Hydroxy-3-Methylglutaryl-CoA Synthase 2 (HMGCS2), HMGCS2 (gene 3158); test: LTEA_HepaRG_HMGCS2: Life Technologies and Expression Analysis (LTEA) Assay for 3-Hydroxy-3-Methylglutaryl-CoA Synthase 2 (HMGCS2) using HepaRG (AID 2283504)
Outline: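 Differentiated human HepaRG cells were exposed in duplicate for 48 h in serum-free induction medium to eight concentrations (top 100 uM, half-log steps, 0.5% DMSO). HMGCS2 mRNA was quantified by TaqMan qRT-PCR, normalised to ACTB, GAPDH and POLR2A, then fitted bidirectionally against DMSO.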

HGF (gene 3082) = test: LTEA_HepaRG_HGF: Life Technologies and Expression Analysis (LTEA) Assay for Hepatocyte Growth Facto (HGF) using HepaRG (AID 2283505)
Outline: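 Differentiated human HepaRG cells in serum-free induction medium were exposed in duplicate for 48 h to eight concentrations (top 100 uM, half-log steps, 0.5% DMSO). HGF mRNA was quantified by qRT-PCR, normalized to ACTB, GAPDH and POLR2A.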

[16] = read-out: Insulin Like Growth Factor 1 (IGF1), IGF1 (gene 3479); test: LTEA_HepaRG_IGF1: Life Technologies and Expression Analysis (LTEA) Assay for Insulin Like Growth Factor 1 (IGF1) using HepaRG (AID 2283506)
Outline: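 Using human HepaRG liver cells, IGF1 transcript induction or suppression is measured 48 h after dosing across eight concentrations capped at 100 uM. Values derive from bidirectional concentration-response fitting with DMSO as baseline.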

[17] = read-out: Pro-epidermal growth factor (Homo sapiens) (UniProt P01133); test: LTEA_HepaRG_EGF: Life Technologies and Expression Analysis (LTEA) Assay for Epidermal growth factor (EGF) using HepaRG (AID 2283489)
Outline: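 Differentiated human HepaRG cells, plated 48 h then switched to serum-free induction medium, were exposed for 48 h to test chemicals (8-point half-log series, top 100 uM, 0.5% DMSO). EGF mRNA was quantified by qRT-PCR, normalized to ACTB, GAPDH, POLR2A.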

[18] = read-out: Cytochrome P450 7A1 (Homo sapiens) (UniProt P22680); test: LTEA_HepaRG_CYP7A1: Life Technologies and Expression Analysis (LTEA) Assay for Cytochrome P450 7A1 (CYP7A1) using HepaRG (AID 2283496)
Outline: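 Gene expression endpoint in human HepaRG liver cells treated for 48 h with test chemicals (up to 100 uM, 0.5% DMSO). Values come from bidirectional concentration-response fitting versus DMSO.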

Measured: AC50

Sequence of Hypoxia-inducible factor 1-alpha (Homo sapiens) (Q16665 whole entry, looked up): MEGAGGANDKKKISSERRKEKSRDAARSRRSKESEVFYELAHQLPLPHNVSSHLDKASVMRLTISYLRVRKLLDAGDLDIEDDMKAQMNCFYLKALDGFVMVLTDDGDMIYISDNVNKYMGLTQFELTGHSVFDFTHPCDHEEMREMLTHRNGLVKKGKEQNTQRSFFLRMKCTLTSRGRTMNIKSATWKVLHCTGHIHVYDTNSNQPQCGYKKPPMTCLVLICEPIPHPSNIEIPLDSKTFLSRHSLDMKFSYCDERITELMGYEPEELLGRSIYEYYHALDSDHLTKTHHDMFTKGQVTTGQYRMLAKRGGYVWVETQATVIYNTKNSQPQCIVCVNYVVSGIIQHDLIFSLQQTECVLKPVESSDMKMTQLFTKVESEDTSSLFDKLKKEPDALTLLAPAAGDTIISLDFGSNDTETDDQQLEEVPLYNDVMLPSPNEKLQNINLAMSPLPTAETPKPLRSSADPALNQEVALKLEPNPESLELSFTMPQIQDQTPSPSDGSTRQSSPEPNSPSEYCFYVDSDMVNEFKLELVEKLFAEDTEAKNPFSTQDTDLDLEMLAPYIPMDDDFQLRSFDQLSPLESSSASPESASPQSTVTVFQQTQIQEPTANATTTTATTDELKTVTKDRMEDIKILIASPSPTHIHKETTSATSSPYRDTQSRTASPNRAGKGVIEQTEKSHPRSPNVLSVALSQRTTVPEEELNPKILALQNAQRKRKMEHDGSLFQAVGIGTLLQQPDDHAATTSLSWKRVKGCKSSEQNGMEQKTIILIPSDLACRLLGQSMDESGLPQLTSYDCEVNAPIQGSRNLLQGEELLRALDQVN
Sequence of Cytochrome P450 3A4 (Homo sapiens) (P08684 whole entry, looked up): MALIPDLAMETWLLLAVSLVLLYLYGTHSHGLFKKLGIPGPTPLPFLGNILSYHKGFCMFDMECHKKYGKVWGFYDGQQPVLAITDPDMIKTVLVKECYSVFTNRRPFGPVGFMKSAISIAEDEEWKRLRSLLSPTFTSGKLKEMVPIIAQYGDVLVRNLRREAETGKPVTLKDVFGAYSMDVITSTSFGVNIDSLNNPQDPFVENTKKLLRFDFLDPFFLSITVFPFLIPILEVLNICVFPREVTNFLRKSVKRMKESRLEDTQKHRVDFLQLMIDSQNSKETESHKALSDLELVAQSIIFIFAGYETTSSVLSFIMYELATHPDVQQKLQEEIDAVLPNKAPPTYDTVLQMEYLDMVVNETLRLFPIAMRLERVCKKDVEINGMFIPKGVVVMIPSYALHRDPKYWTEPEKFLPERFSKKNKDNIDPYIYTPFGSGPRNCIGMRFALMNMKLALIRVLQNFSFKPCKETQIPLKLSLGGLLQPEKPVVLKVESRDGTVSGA
Sequence of Cytochrome P450 3A7 (Homo sapiens) (P24462 whole entry, looked up): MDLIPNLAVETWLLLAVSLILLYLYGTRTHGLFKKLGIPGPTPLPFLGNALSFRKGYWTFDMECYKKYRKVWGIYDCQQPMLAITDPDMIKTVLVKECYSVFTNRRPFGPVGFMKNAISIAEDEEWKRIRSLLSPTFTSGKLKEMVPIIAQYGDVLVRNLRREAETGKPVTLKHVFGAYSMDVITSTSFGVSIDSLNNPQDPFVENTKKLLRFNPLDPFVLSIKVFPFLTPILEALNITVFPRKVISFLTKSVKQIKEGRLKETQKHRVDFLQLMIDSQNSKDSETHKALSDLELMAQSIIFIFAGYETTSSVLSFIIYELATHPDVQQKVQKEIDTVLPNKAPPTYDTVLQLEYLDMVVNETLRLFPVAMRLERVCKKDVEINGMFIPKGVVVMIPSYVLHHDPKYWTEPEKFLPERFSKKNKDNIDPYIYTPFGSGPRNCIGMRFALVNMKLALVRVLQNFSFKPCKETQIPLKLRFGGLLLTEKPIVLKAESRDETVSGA

Cc1cc(C2CC2)nc(Nc2ccccc2)n1
active: [10] 29.7 µM
not listed: [17] | [18]
inactive: all other assays above

CCOP(=S)(OCC)Oc1cc(C)nc(C(C)C)n1
active: [16] 27.3 µM
not listed: [1]
inactive: all other assays above

C=C(C)[C@H]1Cc2c(ccc3c2O[C@@H]2COc4cc(OC)c(OC)cc4[C@@H]2C3=O)O1
inactive: [9]
active: [2] 1.27 µM | [3] 15.7 µM | [4] 1 µM | CYP3A5 (gene 1577) 11.5 µM | [6] 1.25 µM | [7] 0.834 µM | [18] 3.69 µM | [8] 3 µM | [10] 1.18 µM | [11] 2.57 µM | [12] 23.9 µM | [13] 28.9 µM | [14] 23.8 µM | [15] 1.7 µM | HGF (gene 3082) 22.8 µM | [16] 1.03 µM

CCOP(=O)(NC(C)C)Oc1ccc(SC)c(C)c1 (stereo not drawn)
active: [6] 23.8 µM | [7] 19.5 µM | [15] 18.8 µM | [16] 50 µM
not listed: [1] | [17] | [18]
inactive: all other assays above

CSc1nc(NC(C)C)nc(NC(C)C)n1
active: [1] 1.46 µM | [5] 1.17 µM | [6] 44.1 µM | [7] 24.3 µM | [8] 81.6 µM | [10] 64.7 µM | [15] 50 µM | [16] 20.7 µM
not listed: [12] | [17] | [18]
inactive: all other assays above

CC1=NNC(=O)N(/N=C/c2cccnc2)C1
not listed: [12] | [17]
inactive: all other assays above

COP(=O)(NC(C)=O)SC (stereo not drawn)
not listed: [12] | [17] | [18]
inactive: all other assays above

O=c1ccc(=O)[nH][nH]1
not listed: [12] | [17] | [18]
inactive: all other assays above

CCc1cnc(C2=NC(C)(C(C)C)C(=O)N2)c(C(=O)O)c1 (stereo not drawn)
not listed: [12] | [17]
inactive: all other assays above

CCNc1nc(Cl)nc(NC(C)(C)C#N)n1
active: [1] 4.42 µM | [5] 1.77 µM
not listed: [12] | [17]
inactive: all other assays above

Nc1nc(N)nc(NC2CC2)n1
not listed: [12] | [17] | [18]
inactive: all other assays above

CCOP(=S)(OCC)Oc1ccc([N+](=O)[O-])cc1
active: [1] 8.92 µM | [5] 6.02 µM
not listed: [12] | [17] | [18]
inactive: all other assays above

CN1COCN(Cc2cnc(Cl)s2)C1=N[N+](=O)[O-]
active: [1] 38.8 µM
not listed: [12] | [17] | [18]
inactive: all other assays above

CCOP(=S)(OCC)SCCSCC
active: [1] 22.2 µM
not listed: [12] | [16] | [17] | [18]
inactive: all other assays above
